Experimental data published in ChEMBL document CHEMBL3988442, “University of Dundee, Small-Polar-MMV Screening Library” (2021).

Biological target: AMP-activated protein kinase, AMPK (Homo sapiens) (UniProt P54646+O43741+P54619+Q9UGJ0+Q9Y478+Q13131+Q9UGI9)
Assay: AMP-dependent Kinase enzyme assay. An in vitro enzyme assay that detects ADP turnover that is directly proportional to AMPK activity. This uses naive AMPK that is activated during the assay with MK-8722
Type: functional
Set-up: scale not given: direction of the effect not stated beside the values
Conditions: 30 µM

SMILES	Percent Effect [%]
COc1ccc(NC(=O)Cc2c(C)nn(C)c2C)cc1F	1.16
Cc1cc(=O)[nH]c(=O)n1Cc1ccccc1	1.77
Cc1ccc(-c2ccccc2CC2(C(=O)NC(C)C)CCCNC2)cc1 (stereo not given)	6.43
CC(=O)N1CCCC(C(=O)NCCc2ccc(F)c(Br)c2)C1 (stereo not given)	9.28
COc1ccc(OC)c(S(=O)(=O)NC(=O)C(C)OC)c1 (stereo not given)	-3.05
COCCC1(C(=O)O)CCCN(C(=O)c2cnc3c(c2)CCCC3)C1 (stereo not given)	2.02
CN(C)c1nc2sc(C(=O)N3CCN(C(=O)OC(C)(C)C)CC3)cc2s1	63.5
CN(C)Cc1cnn(-c2ccccc2C(=O)NCCC2CCCN2C)c1 (stereo not given)	5.44
Cc1nsc(C(=O)NCCc2cccs2)n1	1.77
Cc1c(C(=O)N(C)C)cccc1N(C)S(C)(=O)=O	11.2
CN1CCC(NC(=O)c2cc(Cl)cc(Br)c2O)C1=O (stereo not given)	12.7
CC(NC(=O)NCc1cccnc1N(C)C)c1cccs1 (stereo not given)	-8.61
CN1CCC(Cc2cnc(CNC(=O)Cc3cccc(F)c3)cn2)CC1	3.91
Cc1onc(-c2ccncc2)c1C(=O)NC1CCCOC1 (stereo not given)	-0.537
Cc1cc(CNCC2(O)CCOCC2)ccc1F	-5.64
COc1cccc(S(=O)(=O)N2CCN(C)[C@@H]3CS(=O)(=O)C[C@@H]32)c1	1.52
COc1cccc(F)c1CN1CCC(c2nc(C)cc(C)n2)C1 (stereo not given)	1.72
Cc1ccc(-c2nc(CC3CCN(C)CC3)no2)cc1N1CCNC1=O	11.1
Cc1cccc(C(=O)Nc2c(C(N)=O)n[nH]c2C)c1C	-0.641
Cc1cnn(C2CCCN(C(=O)c3cc(-c4cccs4)n[nH]3)C2)c1 (stereo not given)	-1.86
